From PubChem BioAssay
Only a selection was taken, and hits are over-represented in it overall.
Anaer choline gr: inhibitors of anaerobic choline-dependent gram-negative bacterial growth | Gram-negative bacterium anaerobic choline minimal medium, absorbance growth; active compounds read low | calls only | 0.2% of 55,000 active; call rule not given here
Starred values were filed as active, the others as inactive; i = inactive; + = active, no number; ! = not active in a repeat.

SMILES	Anaer choline gr
CCn1c(CCc2cccc(NS(=O)(=O)c3ccc4c(c3)oc(=O)n4C)c2)nc2ccccc21	i
O=C(O)CCC/C=C/C[C@@H]1[C@@H](/C=C/[C@@H](O)COc2cccc(C(F)(F)F)c2)[C@H](O)C[C@@H]1O	i
Cc1ccc(NC(=O)CCCC2=NS(=O)(=O)c3ccccc3N2)cc1F	+
O=C1Nc2ccccc2C1Cc1ccccc1F (configuration not stated)	i
COc1ccc(C2NCCc3c2[nH]c2ccccc32)cc1O (configuration not stated)	i
CCN1CCN(CCNc2nc(C3CC3)nc3c2CCC3)CC1	+
CCN1CCCC1CNC(=O)c1c(O)c(Cl)cc(Cl)c1OC (configuration not stated)	i
Cc1ccc(NC(=O)CSc2nnc(-c3ccncc3)o2)cc1Cl	i
CC(C)(C)c1ccc(S(=O)(=O)/C=C/C#N)cc1	+
O=C(C1CCN(S(=O)(=O)c2ccc(-c3noc(-c4ccc5c(c4)OCO5)n3)cc2)CC1)N1CCCC1	i
Cc1ccc(S(=O)(=O)NCC(c2ccccc2)N2CCOCC2)cc1 (configuration not stated)	i
COc1ccc(CNc2ccc(C(=O)N3CCc4ccccc43)nn2)cc1	+
CCCCC[C@H](O)/C=C/[C@H]1[C@H](O)CC(=O)[C@H]1CCCCCCC(=O)O	i
CN1CCCN(c2ccc(NC(=O)c3ccccc3Cl)c(C(=O)O)c2)CC1	i
CCc1onc(C)c1C1CCCN1C(=O)c1cc(C2CC2)on1 (configuration not stated)	i
CC1CCCN(c2ccc(NC(=O)C3CCC3)c(C(=O)O)c2)C1 (configuration not stated)	i
CCN(Cc1ccccc1)c1ccc(C(=O)O)cc1NS(=O)(=O)c1ccc(Br)cc1	i
COC(=O)CNC(=O)NCCCn1c(C(F)(F)F)nc2cccnc21	i
CCc1ccc(NC(=O)N(C)CCc2noc(-c3ccc(C)cc3)n2)cc1	i
CCCCC[C@H](O)/C=C/[C@H]1[C@H](O)CC(=O)[C@@H]1CCCCCCC(=O)O	i
CC1(C)S[C@@H]2[C@H](NC(=O)Cc3ccccc3)C(=O)N2[C@H]1C(=O)O	i
CCc1cc(Cl)c(OC)c(C(=O)NC[C@@H]2CCCN2CC)c1O	+!
CC(C)NC(=O)CCn1c(=O)c2ccccc2n2c(SCc3ccccc3F)nnc12	i
CC(C)c1cnc2c(c1SCC(=O)NCc1ccc(F)cc1)c(=O)n(C)c(=O)n2C	i
CN(C)CC/C=C1\c2ccccc2Sc2ccc(Cl)cc21	i
SMILES	Anaer choline gr
Nc1nc(Cl)nc2c1ncn2[C@H]1C[C@H](O)[C@@H](CO)O1	i
COc1ccc2[nH]c3c(c2c1)CCNC3c1cccc(O)c1 (configuration not stated)	i
Cc1nn(-c2ccc3nnc(C)n3n2)c2c1C(c1ccc(OCc3ccc(Cl)cc3)cc1)CC(=O)N2 (configuration not stated)	i
Cc1noc2c1C(c1ccc(O)cc1)C1=C(CC(c3ccccc3O)CC1=O)N2 (configuration not stated)	i
O=C(COc1ccc(Br)cc1)N1CCC(c2nc3ccccc3s2)CC1	i
Cc1ccc(-c2noc3ncnc(NCCN(C)C4CCCCC4)c23)cc1	i
CC(C)(O/N=C(\C(=O)N[C@@H]1C(=O)N2C(C(=O)[O-])=C(C[n+]3ccccc3)CS[C@H]12)c1csc(N)n1)C(=O)O	i
Cc1nc(CN2C(=O)COc3ccc(S(=O)(=O)N4CCCC4)cc32)no1	i
O=C(CCC1=NS(=O)(=O)c2ccccc2N1)NCc1ccc(F)cc1	i
CC(C)OC(=O)CCC/C=C\C[C@@H]1[C@@H](/C=C/C(=O)COc2cccc(C(F)(F)F)c2)[C@H](O)C[C@@H]1O	i
N#Cc1nc(-c2ccc(S(=O)(=O)N3CCCCC3)cc2)oc1N1CCc2ccccc2C1	i
CCc1ccc(-c2[nH]c3ccccc3c2NC(=O)Nc2cccc(C(=O)OC)c2)cc1	i
O=C1Nc2ccccc2C1Cc1ccc(Cl)cc1 (configuration not stated)	+
Cc1cc(C)cc(NC(=O)CC2(CC3=NS(=O)(=O)c4ccccc4N3)CCCC2)c1	i
O=C(Nc1nc2ccccc2s1)c1ccc(S(=O)(=O)N2CCc3ccccc3C2)cc1	i
COc1ccccc1N1CCN(c2ccc(C(=O)N3CCc4ccccc43)nn2)CC1	i
Cc1ccc(Cl)cc1N1CCN(C(=O)CSCc2nc(-c3ccc(Cl)cc3)oc2C)CC1	i
COc1ccc(-c2noc(NC3CCCC3)n2)cc1	i
O=C(CNS(=O)(=O)c1cc(-c2noc(C3CCC3)n2)cs1)Nc1cccc(Cl)c1	i
COc1ccc2c(c1)c(C1=C(c3c[nH]c4ccccc34)C(=O)NC1=O)cn2CCCN(C)C	i
O=C(NCc1ccc(F)cc1F)C1CCN(c2nccn3nc(-c4ccc(F)cc4)cc23)CC1	i
O=C(CCn1cnc2onc(-c3cccc(F)c3)c2c1=O)N1CCc2ccccc21	i
CSc1ccc2c(c1)N(CCC1CCCCN1C)c1ccccc1S2 (configuration not stated)	i
CO[C@@]12[C@H](COC(N)=O)C3=C(C(=O)C(C)=C(N)C3=O)N1C[C@@H]1N[C@@H]12	+!
COC(=O)c1ccc(C(=O)Nc2sc3c(c2-c2nc4ccccc4s2)CCN(C(C)C)C3)cc1	i
SMILES	Anaer choline gr
CN(C)c1ccc(NC(=O)c2ccccc2Cl)c(C(=O)O)c1	+
COC(=O)c1cc(C)nc2c1c(=O)n(C)c(=O)n2C	i
O=C(NC1CCCCC1)C1CCN(c2nc3ccccc3nc2C(F)(F)F)CC1	i
CCOC(=O)c1cc2n(n1)CC(C)(C(=O)NCCC(C)C)N(c1ccc(F)cc1C)C2=O (configuration not stated)	i
COc1ccc(NC(=O)NC2CCN(c3ccc(F)cc3)C2=O)cc1OC (configuration not stated)	i
O=C(Nc1cccc(F)c1)N1CCN(Cc2cc(=O)n3nc(-c4cccc(F)c4)sc3n2)CC1	i
Cc1cc(C(=O)N2CCCC2c2c(C)noc2C)no1 (configuration not stated)	i
CCOc1cc(C2NCCc3c2[nH]c2ccc(Cl)cc32)ccc1O (configuration not stated)	+
CC(Sc1nnc(-c2ccncc2)o1)C(=O)Nc1ccc2c(c1)OCCO2 (configuration not stated)	i
O=c1onc2n1-c1cc(Br)ccc1OC2	+
CNCc1ccc(-c2cccc(C(F)(F)F)c2)o1	i
Cc1cccc(NC(=O)Nc2ccc(CCc3nc4ccccc4[nH]3)cc2)c1	i
O=[N+]([O-])c1ccc2c(c1)S(=O)(=O)C=C2	+!
CCCCC/C=C\C/C=C\C/C=C\CCCCCCC(=O)O	i
CCCCn1cc(C2CC(=O)N(c3ccc(C)cc3)C2=O)c2ccccc21 (configuration not stated)	i
CC(C)=CCC/C(C)=C/CC/C(C)=C/CSCC(=O)O	+
O=C(NCCn1c(-c2ccc(F)cc2)nc2cccnc21)Nc1ccccc1Cl	i
O=C(CC1CC1)N1CCCN(Cc2noc(-c3ccccc3)n2)CC1	+
